Measured values from PubChem BioAssay AID463173 (ICCB-Longwood Screening Facility, Harvard Medical School, 2010).
In all, about 52,000 compounds went through this assay and about 1,700 (3.3%) were called active. The entries come from a sample that favours actives as a whole. Values without a mark were called inactive. Cut-off read from the data, not from the text of the source: active = survival mostly below about 52% (no sharp cut-off); inactive = mostly above about 56%.

Test system: Wild type
Experiment: S. aureus survival, RN4220 and DeltatarO strains – OD600, teichoic acid synthesis inhibitors, primary screen (AID 463173)
Conditions: S. aureus RN4220 wild type/DeltatarO growth, OD600, 18 h, stronger effect = lower value, screened at 18.75 µg/mL (by protocol)

Row | Structure (SMILES) | survival
1 | Cc1ccc(C(=O)Nc2ccc3c(c2)N(C)C(=O)c2ccccc2S3)cc1F | 72%
2 | CC(CNC(=O)c1csc2c1CCCCC2)c1ccccc1 (stereo unspecified) | 0% (active)
3 | Cc1ccc2nc(Nc3cccc(Cl)c3C)c(-n3nc(C)cc3C)nc2c1 | 131%
4 | Cc1c(C(=O)Nc2cccc(-c3nc4ccccc4s3)c2)oc2ccccc12 | 98%
5 | Cc1cccc(-n2nc(C)c(C(=O)N3CCN(c4ccccc4)CC3)c2-n2cccc2)c1 | 53%
6 | COc1ccc(CCNCc2ccc3c(c2)n(C)c(=O)n3C)cc1OC | 111%
7 | Cc1ccc2c(c1)c1c3n2CCN(C(=O)c2cccc(C(F)(F)F)c2)C3CCC1 (stereo unspecified) | 5% (active)
8 | CCOc1ccc(NC(=O)c2sc(-n3nc(C)c(CCC(C)C)c3C)nc2C)cc1 | 123%
9 | COc1ccc(CCn2c(=O)[nH]c3cc(C(=O)N4CCN(c5ccccc5)CC4)ccc3c2=O)cc1OC | 102%
10 | Cc1ccc(C)c(N2CCN(C(c3ccccc3)c3nnc(-c4ccccc4F)o3)CC2)c1 (stereo unspecified) | 53%
11 | CN(C)N1C(=O)CC(N2CCCC2)C1=O (stereo unspecified) | 101%
12 | CSc1nc(Nc2ccc(C)cc2C)cc(-c2ccccc2)n1 | 50%
13 | COc1ccc(-n2c(=O)c3ccccc3n(CC(=O)Nc3ccccc3OC)c2=O)cc1 | 89%
14 | Cc1cccc(CS(=O)(=O)CC2Nc3ccc(C(=O)NCc4ccccc4)cc3NC2=O)c1 (stereo unspecified) | 71%
15 | O=C(Cc1cccs1)NC1CC(=O)N(c2ccc(F)cc2)C1 (stereo unspecified) | 95%
16 | CCCS(=O)(=O)Nc1cc2c(cc1NCc1ccccc1)n(C)c(=O)n2C | 82%
17 | CCN(CC(O)COc1ccc(OCC(O)CN(CC)C2CCCCC2)cc1)C1CCCCC1 (stereo unspecified) | 109%
18 | CCC(Oc1ccc(F)cc1)C(=O)Nc1nc2c(s1)CCCC2 (stereo unspecified) | 76%
19 | Cc1ccc2oc(-c3ccc(NC(=O)c4cccc(F)c4)c(C)c3)nc2c1 | 100%
20 | COc1ccc(NC(=O)NCCc2c(C)nn(C)c2C)c(OC)c1 | 57%
21 | Cc1[nH]n2c(=O)cc(-c3ccccc3Cl)nc2c1-c1ccccc1 | -13% (active)
22 | COC(=O)c1ccc(C2Nc3c(C)cccc3-c3cc(C)nn32)cc1 (stereo unspecified) | -4% (active)

Row | Structure (SMILES) | survival
23 | CCOC(=O)c1cnc2c(C)c(Cl)ccc2c1NCCc1ccccc1 | -3% (active)
24 | O=C(c1cccs1)c1cn(CCOc2ccccc2Cl)c2ccccc12 | 80%
25 | CCOC(=O)N1CCc2c(sc3c2c(=O)n(Cc2ccccc2)c(=O)n3CC(=O)Nc2ccc(F)cc2)C1 | 87%
26 | COC(=O)c1cc2oc(C)cc2n1CC(=O)Nc1cc(Cl)ccc1OC | 88%
27 | CCOC(=O)c1ccc(Nc2nc(C)cc(C)n2)cc1 | 87%
28 | CN(Cc1ccccc1)c1ccc(-c2nc(-c3ccccn3)no2)cc1[N+](=O)[O-] | 67%
29 | Cc1ccc(C(=O)CC2(O)C(=O)N(Cc3ccccc3)c3ccccc32)c(C)c1 (stereo unspecified) | 20%
30 | Cc1ccc2nc(NC(=O)CSc3nccn3Cc3ccccc3)sc2c1 | 10% (active)
31 | CC1CCC(Nc2nc3c(-c4cccc(C(F)(F)F)c4)nnn3c3ccccc23)CC1 (stereo unspecified) | -1% (active)
32 | Fc1ccc(CNc2nc(-c3ccccc3)cc(C(F)(F)F)n2)cc1 | -3% (active)
33 | COc1ccc(Cl)cc1NC(=O)CCC(=O)N1CCOc2ccccc21 | 83%
34 | Cc1cccc(C(=O)Nc2ccccc2OCc2cc(=O)n3cc(C)ccc3n2)c1 | 47%
35 | O=c1c(NCc2cccs2)nccn1-c1ccccc1 | 74%
36 | CCOC(=O)C1CCN(C(=O)Cn2ncc3c4ccccc4n(Cc4ccc(F)cc4)c3c2=O)CC1 | 80%
37 | Cc1ccc(CNC(=O)C(C)n2ccc3cc(S(=O)(=O)N4CCCC4)ccc32)cc1 (stereo unspecified) | 66%
38 | COc1ccc(CCNC(=O)c2cc(=O)[nH]c3ccc(S(=O)(=O)N4CCCCC4C)cc23)cc1OC (stereo unspecified) | 127%
39 | CN1CCc2nc3sc(C(=O)c4ccc5c(c4)OCO5)c(N)c3cc2C1 | 116%
40 | CCOc1ccc(-c2c(C)nn3c(C)c(C(=O)Nc4ccccc4C(=O)OC)cnc23)cc1OCC | -6% (active)
41 | O=[N+]([O-])c1cc(-c2nc(-c3ccccn3)no2)ccc1NCc1ccccc1 | 73%
42 | Cc1ccccc1Cn1c2ccccc2c2cnn(CC(=O)NC3CCC(C)CC3)c(=O)c21 (stereo unspecified) | 78%
43 | Cc1ccc(C(=O)NCc2nnnn2-c2ccc(C)c(C)c2)cc1 | 82%
44 | O=S(=O)(NCCSc1nnnn1-c1ccccc1)c1ccc(F)cc1 | 76%

Row | Structure (SMILES) | survival
45 | Cc1ccc(C(=O)CSc2nc(-c3ccccc3)nc3c2CCCC3)c(C)c1 | 58%
46 | Cc1cccc(/C=N/NC(=O)c2ccccn2)c1O | 18%
47 | COc1ccc2c(c1)-c1nc(NC(=O)c3ccc(C)cc3)sc1CC2 | 14% (active)
48 | Cn1c(=O)c2c(nc(NCc3ccccc3)n2Cc2ccccc2)n(C)c1=O | 79%
49 | O=C1C2c3ccccc3CCN2C(=O)CN1CCc1ccccc1 (stereo unspecified) | 121%
50 | COc1ccccc1CNS(=O)(=O)c1ccc(-c2cc(C(F)(F)F)on2)s1 | 73%
51 | Cc1ccc2nc(N3CCN(c4ccc(F)cc4)CC3)c3nnnn3c2c1 | 14% (active)
52 | CCCc1ccc(OCc2ccc(C(=O)Nc3ccccc3C(=O)OC)o2)cc1 | 3% (active)
53 | c1ccc(-n2nc3ccc4nonc4c3n2)cc1 | 104%
54 | CCc1cccc(NC(=O)Cn2c(=O)ccc3cc(S(=O)(=O)N4CCC(C)CC4)ccc32)c1 | 129%
55 | COc1nc(-c2ccccc2)ccc1-c1noc(C(C)C)n1 | 88%
56 | CCOC(=O)c1c(S(=O)(=O)N2CCC(C(=O)Nc3cccc(C#N)c3)CC2)c(C)n(C)c1C | 115%
57 | Cc1ccc(NC(=O)CCNS(=O)(=O)c2ccc3c(c2)CCCC(=O)N3)cc1 | 73%
58 | Cc1cccc(NC(=O)COC(=O)CCCC2=NS(=O)(=O)c3ccccc3N2)c1 | -4% (active)
59 | O=S(=O)(c1cccc(Cl)c1)c1nnn2c1nc(NC1CCCC1)c1sccc12 | 95%
60 | COc1ccc(-c2cc(C(F)(F)F)n3nc(C(=O)NCC45CC6CC(CC(C6)C4)C5)cc3n2)cc1 | 62%
61 | CCOc1ccc(-c2cc3nc(C4CCN(C(=O)OC(C)(C)C)CC4)c(C(=O)Nc4c(C)cccc4C)cn3n2)cc1 | 86%
62 | CCCOc1ccccc1Cn1c(=O)sc2ccccc21 | -5% (active)
63 | COc1ccc(CN(C(=O)c2cc(=O)c3ccccc3o2)C2CCS(=O)(=O)C2)cc1OC (stereo unspecified) | 118%
64 | Cc1cccc(Cn2c(-c3cccs3)nc3ccccc32)c1 | -6% (active)
65 | CCN(C(=O)c1cn(-c2ccc(OC)cc2)c(=O)c2ccccc12)c1cccc(Cl)c1 | 119%
66 | Cc1ccc(NC(=O)CSc2nnc3nc(C)cc(C)n23)cc1 | 73%
